For nine compounds, composite z-score and z-score results are on record in PubChem BioAssay.

Active and inactive are the calls of the source.

The nature of assay [1]: small molecules captured by biotinylated probe aFSTL3 – biochemical, small-molecule microarray, fluorescence 635/667, stem cell growth factor project, primary screen (AID 1064).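 Note: measures binding of the biotinylated anti-FSTL3 antibody to printed compounds.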 Particulars: higher = more signal.
A short description of assay [2]: binders from COS7 lysate, DM2A8 probe, primary screen, torsin A project, cell lysate, small-molecule microarray, fluorescence 635/667 (AID 1065). Particulars: higher = more signal, COS7 lysate expressing mutant human TOR1A.
The nature of assay [3]: small molecules captured by biotinylated probe aFGF2 – biochemical, small-molecule microarray, fluorescence 635/667, stem cell growth factor project, primary screen (AID 1067).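 Note: measures binding of biotinylated aFGF2 protein to printed compounds on slides; z-score merges feature fluorescence and signal-to-noise across triplicate slides.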 Particulars: higher = more signal.
Assay [4] in a line: small molecules captured by biotinylated probe aFGF10 – biochemical, small-molecule microarray, fluorescence 635/667, stem cell growth factor project, primary screen (AID 1071).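 Note: score merges 667 nm spot intensity and signal to noise from triplicate slides.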 Particulars: higher = more signal.
In assay [5] the target is Neurogenic locus notch homolog protein 2 (Homo sapiens) (UniProt Q04721). Nature of the assay: small molecules binding Notch2 protein – biochemical, small-molecule microarray, 635 nm fluorescence, stem cell growth factors, primary screen (AID 1073). Particulars: higher = more signal.
Chain of Neurogenic locus notch homolog protein 2 (Homo sapiens) (Q04721 whole entry, looked up, canonical isoform): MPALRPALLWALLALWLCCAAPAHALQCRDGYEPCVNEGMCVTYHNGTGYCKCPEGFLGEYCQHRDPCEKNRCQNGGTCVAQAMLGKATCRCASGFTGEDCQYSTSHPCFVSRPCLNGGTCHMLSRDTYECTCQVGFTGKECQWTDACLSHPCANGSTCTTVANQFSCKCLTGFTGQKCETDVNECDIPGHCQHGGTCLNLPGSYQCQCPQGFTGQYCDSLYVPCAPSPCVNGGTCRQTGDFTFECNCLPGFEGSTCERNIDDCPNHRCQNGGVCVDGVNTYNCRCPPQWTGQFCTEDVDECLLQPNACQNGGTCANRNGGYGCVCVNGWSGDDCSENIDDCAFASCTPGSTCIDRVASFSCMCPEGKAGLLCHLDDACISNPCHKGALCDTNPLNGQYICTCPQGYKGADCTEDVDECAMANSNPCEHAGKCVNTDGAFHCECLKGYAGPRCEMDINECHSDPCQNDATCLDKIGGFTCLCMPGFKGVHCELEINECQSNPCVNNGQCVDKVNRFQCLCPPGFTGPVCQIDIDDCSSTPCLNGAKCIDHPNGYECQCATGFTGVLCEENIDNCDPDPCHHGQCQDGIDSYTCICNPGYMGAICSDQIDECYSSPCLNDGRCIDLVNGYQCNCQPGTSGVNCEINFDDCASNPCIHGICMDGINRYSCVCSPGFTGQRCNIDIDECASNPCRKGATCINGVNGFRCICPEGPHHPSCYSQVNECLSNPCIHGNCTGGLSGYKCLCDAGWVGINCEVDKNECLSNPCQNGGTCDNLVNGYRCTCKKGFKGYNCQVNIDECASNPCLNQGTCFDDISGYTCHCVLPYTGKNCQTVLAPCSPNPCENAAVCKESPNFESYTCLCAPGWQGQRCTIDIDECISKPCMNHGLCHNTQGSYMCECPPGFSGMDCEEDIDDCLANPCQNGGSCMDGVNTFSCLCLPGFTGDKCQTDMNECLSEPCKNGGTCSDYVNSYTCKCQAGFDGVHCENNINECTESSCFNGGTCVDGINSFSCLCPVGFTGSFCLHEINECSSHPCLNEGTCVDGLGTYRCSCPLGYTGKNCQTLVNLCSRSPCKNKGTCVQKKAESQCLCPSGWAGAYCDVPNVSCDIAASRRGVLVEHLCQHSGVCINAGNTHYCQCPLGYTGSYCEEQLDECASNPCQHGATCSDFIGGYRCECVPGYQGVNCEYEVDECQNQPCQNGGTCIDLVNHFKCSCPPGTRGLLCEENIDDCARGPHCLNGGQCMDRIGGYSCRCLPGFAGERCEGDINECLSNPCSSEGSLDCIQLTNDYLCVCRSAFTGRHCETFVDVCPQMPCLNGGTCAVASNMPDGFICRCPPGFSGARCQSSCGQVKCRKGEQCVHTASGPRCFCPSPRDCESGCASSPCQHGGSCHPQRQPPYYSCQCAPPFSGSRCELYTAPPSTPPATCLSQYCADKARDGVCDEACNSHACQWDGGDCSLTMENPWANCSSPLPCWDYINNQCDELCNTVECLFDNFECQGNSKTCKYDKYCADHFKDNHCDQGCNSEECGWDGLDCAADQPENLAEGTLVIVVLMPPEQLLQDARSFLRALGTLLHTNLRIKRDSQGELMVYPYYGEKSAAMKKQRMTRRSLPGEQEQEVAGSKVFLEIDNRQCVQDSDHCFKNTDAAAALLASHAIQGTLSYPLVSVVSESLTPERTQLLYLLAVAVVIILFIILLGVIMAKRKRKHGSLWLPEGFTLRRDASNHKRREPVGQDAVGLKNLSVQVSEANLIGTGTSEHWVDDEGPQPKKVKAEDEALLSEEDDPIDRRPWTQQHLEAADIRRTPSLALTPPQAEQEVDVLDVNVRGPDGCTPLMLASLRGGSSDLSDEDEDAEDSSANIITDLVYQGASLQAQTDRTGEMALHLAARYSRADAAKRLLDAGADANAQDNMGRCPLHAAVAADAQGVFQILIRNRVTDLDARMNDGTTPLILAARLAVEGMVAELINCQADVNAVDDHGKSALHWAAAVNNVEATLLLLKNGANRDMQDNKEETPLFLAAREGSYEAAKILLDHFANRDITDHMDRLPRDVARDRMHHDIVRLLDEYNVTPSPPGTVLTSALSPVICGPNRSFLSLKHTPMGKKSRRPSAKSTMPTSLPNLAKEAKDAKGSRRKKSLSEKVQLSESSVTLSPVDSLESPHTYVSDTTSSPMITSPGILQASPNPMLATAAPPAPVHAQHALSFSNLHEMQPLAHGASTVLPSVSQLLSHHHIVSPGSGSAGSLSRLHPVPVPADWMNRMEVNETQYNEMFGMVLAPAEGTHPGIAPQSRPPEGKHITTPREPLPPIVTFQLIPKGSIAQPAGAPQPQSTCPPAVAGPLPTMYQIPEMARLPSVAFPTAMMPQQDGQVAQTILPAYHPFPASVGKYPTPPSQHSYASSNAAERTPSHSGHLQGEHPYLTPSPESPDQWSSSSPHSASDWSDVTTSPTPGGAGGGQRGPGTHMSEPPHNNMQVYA
Assay [6] concerns the target Pro-neuregulin-1, membrane-bound isoform (Homo sapiens) (UniProt Q02297). Nature of the assay: small molecules binding neuregulin-1 protein – biochemical, small-molecule microarray, fluorescence 635/667, psychiatric disease protein project, primary screen (AID 1075).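 Note: score combines 667 nm spot fluorescence with signal to noise.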 Particulars: NRG1 binding, 635 nm fluorescence, higher = more signal.
Assay [7] relates to Neuregulin-1 EGF-like domain. Nature of the assay: small molecules binding NRG1 EGF domain – biochemical, small-molecule microarray, 635 nm fluorescence, primary screen (AID 1081).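 Note: binding of the protein to compounds printed on small-molecule microarray slides.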 Particulars: higher = more signal.
The nature of assay [8]: FRG1 expression reporter modulators in myotubes – cell-based, C2C12 myotubes, firefly/Renilla luciferase, luminescence, FRG1 inhibition for FSHD, primary screen (AID 1084). Particulars: FRG1 promoter luciferase, higher = more signal, called active from +8 up or from −8 down.
Assay [9] is described as follows: small molecules captured by biotinylated probe aFST – biochemical, small-molecule microarray, fluorescence 635/667, stem cell growth factor project, primary screen (AID 1086).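 Note: score merges 667 nm fluorescence with signal-to-noise of each printed compound spot.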 Particulars: higher = more signal.
Assay [10] can be described thus: binders of probe aHhip on microarray, primary screen, stem cell growth factor project, biochemical, small-molecule microarray, fluorescence 635/667 (AID 1087).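 Note: score merges spot fluorescence at 667nm with spot signal to noise ratio.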 Particulars: higher = more signal.
Assay [11] deals with PRMT1 (protein arginine N-methyltransferase 1). The assay can be described thus: small molecules binding arginine methyltransferase PRMT1 – biochemical, small-molecule microarray, 635 nm fluorescence, primary screen (AID 1088).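 Note: binding of Prmt1 protein to compounds spotted on small-molecule microarray slides.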 Particulars: higher = more signal.
Assay [12] in a line: growth effects on S. cerevisiae YJM789 – YJM789 clinical isolate, OD600, 24 h, basal, primary screen (AID 1089).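 Note: growth of clinical yeast isolate S. cerevisiae YJM 789 seeded 1000 cells per well; test concentration not given here.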 Particulars: higher = more signal, called active from +8 up or from −8 down.
The nature of assay [13]: S. pombe growth modifiers, basal conditions – strain 972, OD600, 24 h, no modulator, primary screen (AID 1090).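 Note: basal condition with compound alone and no growth modifier present; test concentration not given here.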 Particulars: S. pombe 972 growth, higher = more signal, called active from +8 up or from −8 down.
Assay [14] can be described thus: budding yeast growth modifiers under rapamycin – strain BY4716, OD600, 96 h, primary screen (AID 1091). Note: test concentration not given here. Particulars: S. cerevisiae BY4716 + rapamycin, higher = more signal, called active from +8 up or from −8 down.
Assay [15] deals with Torsin-1A-interacting protein 2 (Homo sapiens) (UniProt Q8NFQ8). Nature of the assay: small molecules binding lysate-expressed LULL1 – cell lysate, human LULL1 lysate, 635/667 nm fluorescence, primary screen (AID 1092).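 Note: probe is lysate of COS7 cells overexpressing human LULL1; score merges per-feature 667 nm fluorescence with signal-to-noise.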 Particulars: small-molecule microarray, hLULL1 lysate binding, 635 nm fluorescence; higher = more signal.
Chain of Torsin-1A-interacting protein 2 (Homo sapiens) (Q8NFQ8 whole entry, looked up): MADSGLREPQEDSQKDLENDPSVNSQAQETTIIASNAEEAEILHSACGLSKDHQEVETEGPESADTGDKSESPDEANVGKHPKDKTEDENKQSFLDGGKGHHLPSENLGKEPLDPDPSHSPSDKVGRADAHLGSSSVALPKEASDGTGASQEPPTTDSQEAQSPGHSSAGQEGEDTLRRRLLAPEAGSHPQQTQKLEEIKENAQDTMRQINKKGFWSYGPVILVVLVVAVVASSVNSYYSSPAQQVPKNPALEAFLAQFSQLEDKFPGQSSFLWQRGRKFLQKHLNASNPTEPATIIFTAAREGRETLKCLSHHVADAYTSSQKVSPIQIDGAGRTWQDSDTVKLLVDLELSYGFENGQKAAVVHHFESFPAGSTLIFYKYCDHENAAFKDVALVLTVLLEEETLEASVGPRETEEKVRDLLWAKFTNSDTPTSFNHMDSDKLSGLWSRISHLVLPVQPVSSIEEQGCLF
A short description of assay [16]: optical density change of DRC41 E. coli – strain DRC41, OD650, 24 h, E. coli filamentation project, primary screen (AID 1093).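 Note: MC1000 strain lacking acrAB efflux and sulA so SOS filamentation is blocked; test concentration not given here.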 Particulars: E. coli DRC41 growth, higher = more signal, called active from +8 up or from −8 down.
The nature of assay [17]: probe aLefty2 binding to arrayed compounds – biochemical, biotinylated probe, 635/667 nm fluorescence, primary screen (AID 1094).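 Note: score merges spot fluorescence near 667 nm with spot signal-to-noise ratio.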 Particulars: small-molecule microarray, higher = more signal.
Assay [18] deals with Noggin (protein binding on small-molecule microarray). The assay can be described thus: small molecules binding Noggin protein – biochemical, 635/667 nm fluorescence, primary screen (AID 1095).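 Note: score merges 667 nm feature fluorescence with signal to noise over triplicate slides.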 Particulars: 635 nm fluorescence, higher = more signal.
Assay [19] concerns the target Neurogenic locus notch homolog protein 3 (Homo sapiens) (UniProt Q9UM47). The assay can be described thus: small molecules binding NOTCH3 protein – biochemical, 635/667 nm fluorescence, primary screen (AID 1096). Particulars: small-molecule microarray, 635 nm fluorescence, higher = more signal.
The nature of assay [20]: probe aEGFR binding to arrayed compounds – biochemical, biotinylated probe, 635/667 nm fluorescence, primary screen (AID 1097).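 Note: probe is a biotinylated anti-EGFR antibody binding compounds printed on slides; score combines fluorescence near 667 nm and signal to noise of each spot.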 Particulars: small-molecule microarray, higher = more signal.

Chain of Pro-neuregulin-1, membrane-bound isoform (Homo sapiens) (Q02297 whole entry, looked up, the tested form may be a part, canonical isoform): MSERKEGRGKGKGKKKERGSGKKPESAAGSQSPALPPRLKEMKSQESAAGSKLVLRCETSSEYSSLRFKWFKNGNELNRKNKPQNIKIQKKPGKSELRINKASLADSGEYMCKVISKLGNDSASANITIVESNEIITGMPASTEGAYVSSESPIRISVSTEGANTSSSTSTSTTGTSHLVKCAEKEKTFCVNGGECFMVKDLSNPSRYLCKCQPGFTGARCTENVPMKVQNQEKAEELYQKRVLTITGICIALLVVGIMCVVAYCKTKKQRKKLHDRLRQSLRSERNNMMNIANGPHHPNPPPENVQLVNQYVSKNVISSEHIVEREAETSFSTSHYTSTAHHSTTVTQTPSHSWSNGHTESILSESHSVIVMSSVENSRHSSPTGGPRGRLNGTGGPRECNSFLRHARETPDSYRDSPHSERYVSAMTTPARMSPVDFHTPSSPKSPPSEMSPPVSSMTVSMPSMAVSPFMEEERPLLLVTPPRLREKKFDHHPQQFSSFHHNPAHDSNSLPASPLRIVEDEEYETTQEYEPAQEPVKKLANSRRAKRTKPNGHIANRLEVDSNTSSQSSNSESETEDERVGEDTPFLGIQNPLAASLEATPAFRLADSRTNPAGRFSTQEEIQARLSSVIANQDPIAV

Take `C=CCOC(=O)[C@H]1[C@@H]2C(=O)O[C@@H](c3ccccc3)[C@@H](c3ccccc3)N2[C@@H](c2ccc(OCCOC(=O)[C@@H]3C[C@@H]4C(=O)N5CCC[C@H]5C(=O)N4[C@@H]3c3ccc(O)cc3)cc2)[C@]12C(=O)Nc1ccc(I)cc12`: the composite z-score is 0.011 in [1]; -0.123 in assay [2]; -0.201 in assay [3]; 0.126 in assay [4]; 0.344 in assay [5]; 0.929 in assay [6]. Besides, the composite z-score is 0.718 in assay [7]; -0.0935 in [9]; -0.367 in assay [10]; 1.42 in assay [11]; 1.03 in assay [15]; -0.138 in [17]. The composite z-score was 0.674 in assay [18], 0.169 in [19] and -0.194 in assay [20]. Further, the z-score was 0.308 (inactive) in assay [8]; 0.882 (inactive) in [12]; 0.25 (inactive) in assay [13]; 2.77 (inactive) in [14]; -0.333 (inactive) in [16].

Regarding `Cc1ccc(S[C@]2(C(=O)NCC(F)(F)F)CC(=O)N(C3CCCCC3)[C@@H]2c2ccc(CO)cc2I)cc1`, the composite z-score in assay [1] was -0.203; in assay [2], 0.0659; in [3], 0.0464; in assay [4], 0.594; in [5], 1.18; in assay [6], 0.405. The composite z-score was determined as 1.18 in [7]; 0.233 in [9]; 0.213 in assay [10]; 1.54 in assay [11]; 2.82 in assay [15]; 0.171 in assay [17]. Further, the composite z-score in assay [18] came to 0.456; in [19] it was 1.14; in assay [20] it was 0.0516. The z-score in assay [8] is -2.91 (inactive); in [12] it was -0.332 (inactive); in [13], -0.692 (inactive); in assay [14] it was 1.23 (inactive); in [16], 0.312 (inactive).

As to `CC(C)C(=C=CC[C@H](O)c1cccc(OCCO)c1)C[C@H](O)c1cc(Cl)cc(Cl)c1O`, the composite z-score in assay [1] is -0.205; in assay [2], -0.178; in assay [3], -0.116; in [4] it was 0.792; in [5], -0.022; in assay [6], 0.462. Also, the composite z-score in [7] was 0.827; in assay [9], 0.53; in assay [10], 0.0722; in [11] it was 1.03; in [15] it was 2.37; in assay [17] it was -0.114. Moreover, the composite z-score in [18] was 0.665; in assay [19], 0.964; in [20], -0.0626. For the same compound, the z-score was 0.209 (inactive) in assay [8]; 0.834 (inactive) in assay [12]; -1.06 (inactive) in [13]; -0.129 (inactive) in assay [14]; 0.236 (inactive) in assay [16].

In the case of `CCCCCCc1nc(-c2cc(C)c(OC)c(C)c2)c(C)c2c1[Si](C(C)C)(C(C)C)OC2`, the composite z-score in assay [1] was -0.0656; in assay [2] it was 0.0489; in assay [3], -0.093; in [4], -0.0949; in [5], 0.0241; in [6], -0.391. Besides, the composite z-score in [7] is -0.453; in [9] it was 0.021; in assay [10], -0.116; in assay [11] it was -0.92; in assay [15], -0.407; in assay [17] it was -0.0915. The composite z-score in assay [18] was 0.058; in [19], -0.127; in [20] it was -0.171. The z-score is 0.785 (inactive) in assay [8]; 0.0333 (inactive) in [12]; -0.922 (inactive) in assay [13]; 0.276 (inactive) in assay [14]; 0.352 (inactive) in assay [16].

With `COC(=O)[C@@]1(Cc2ccc(F)cc2)[C@H]2c3cc(C(=O)N(C)C)n(CCc4ccc(O)c(OC)c4)c3C[C@H]2CN1C(=O)c1ccccc1`, the composite z-score in assay [1] was 1.71; in assay [2] it was 0.245; in assay [3], 0.735; in assay [4], 1.27; in assay [5] it was 1.27; in assay [6], -0.0157. In addition, the composite z-score was 1.03 in assay [7]; 1.7 in assay [9]; 0.372 in assay [10]; -0.646 in [11]; 1.01 in assay [15]; 1.42 in assay [17]. Further, the values for the composite z-score in assay [18], in [19] and in [20] were 0.446, 0.237 and 1.25, respectively. In addition, the z-score is 0.245 (inactive) in assay [8]; 0.503 (inactive) in assay [12]; 0.459 (inactive) in [13]; 0.689 (inactive) in assay [14]; -0.849 (inactive) in assay [16].

Turning to `C=C(/C(=C/C[C@H](OC(=O)c1ccncc1)c1ccc(CO)o1)c1cc(C(=O)OC)ccc1OC)C(C)C`, the composite z-score was -0.259 in assay [1]; 0.816 in assay [2]; -0.0097 in [3]; 1.08 in assay [4]; 0.238 in assay [5]; 0.928 in assay [6]. Also, the composite z-score is 1.23 in assay [7]; 0.201 in assay [9]; 0.113 in assay [10]; 1.44 in [11]; 1.6 in assay [15]; -0.116 in assay [17]. Besides, the values for the composite z-score in [18], in [19] and in assay [20] were 0.424, 1.02 and -0.0902, respectively. Moreover, the z-score was -0.918 (inactive) in [8]; -0.0096 (inactive) in assay [12]; -0.515 (inactive) in [13]; -0.38 (inactive) in assay [14]; 0.425 (inactive) in assay [16].

Turning to `COCCOC(=O)N1C(=O)[C@@]2(c3cc(C#CC4=CCCCC4)ccc31)[C@H](c1ccccc1OCCO)N1[C@H](c3ccccc3)[C@H](c3ccccc3)OC(=O)[C@H]1[C@@H]2C(=O)Nc1nc2ccccc2s1`, the composite z-score is -0.19 in assay [1]; -0.0036 in [2]; -0.0398 in [3]; 0.359 in assay [4]; 1.23 in assay [5]; 0.953 in assay [6]. Moreover, the composite z-score in assay [7] was determined as 1.08; in assay [9], 0.513; in assay [10], 0.0373; in assay [11], 1.29; in assay [15], 2.66; in assay [17], 0.0274. For the same compound, the figures for the composite z-score in assay [18], in assay [19] and in [20] were 1.05, 1.06 and -0.0728, respectively. For the same compound, the z-score in assay [8] was 1.41 (inactive); in assay [12] it was 0.478 (inactive); in [13], 0.615 (inactive); in [14], 1.29 (inactive); in assay [16], -0.15 (inactive).

Consider `COCCOC(=O)N1C(=O)[C@@]2(c3cc(C#Cc4ccc(OC)cc4)ccc31)[C@H](C(=O)Nc1nc3ccccc3s1)[C@H]1C(=O)O[C@H](c3ccccc3)[C@H](c3ccccc3)N1[C@@H]2c1ccc(OCCO)cc1`, for which the composite z-score in assay [1] is -0.51; in assay [2], 0.661; in [3], -0.0569; in assay [4], 0.784; in assay [5], 1.21; in [6], 0.138. Further, the composite z-score is 1.11 in [7]; 0.632 in assay [9]; -0.0618 in [10]; 1.56 in assay [11]; 1.02 in assay [15]; -0.0699 in assay [17]. Also, the composite z-score in assay [18] amounted to 1.54; in assay [19], 1.13; in assay [20] it was 0.0311. Besides, the z-score in assay [8] was 4.61 (inactive); in [12], 3.34 (inactive); in assay [13] it was 2.1 (inactive); in [14], 4.58 (inactive); in assay [16], 0.575 (inactive).

Consider `O=C1OCCC/C=C\[C@H]2OC34C=CCN(CCN5CCOCC5)C(=O)[C@H]3N(CCCCCCO)C(=O)[C@@H]4C12` (stereo not given in full), for which the composite z-score in assay [1] is 0.0814; in [2], 2.31; in assay [3], -0.171; in [4] it was -0.291; in assay [5], -0.0784; in assay [6], 1.91. Moreover, the composite z-score in assay [7] was 1.17; in assay [9] it was -0.151; in assay [10], -0.0994; in [11], 0.733; in assay [15] it was 2.39; in assay [17] it was -0.166. The results for the composite z-score in assay [18], in assay [19] and in assay [20] were -0.0171, 0.18 and -0.0953, respectively. In addition, the z-score was -1.05 (inactive) in [8]; -1.84 (inactive) in assay [12]; -1.29 (inactive) in assay [13]; -0.529 (inactive) in [14]; 1.33 (inactive) in assay [16].
